This is a sample that favours compounds with a hit; in the whole collection about 2.1% have one here.
S1P2 blocker – blocks the human S1P2 receptor. inhibition, % at 5 µM. AID 736. O95136. cell-based S1P2 antagonist assay, inhibition at 5 uM. 0.21% of 97,000 active; in the data active means inhibition above about 45%;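 further: CRE beta-lactamase reporter cells expressing human S1P2 stimulated with S1P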
hDAT+cocaine – modulates human dopamine transporter uptake under cocaine | 1.3% of 110,000 active | LLC-PK1 hDAT cells, [14C]-dopamine uptake with cocaine IC80; actives deviate in either direction | Q01959 | AID 449768 | B-score at 10 µM;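 active means Z score or B-score, a plate-position-corrected score, falls beyond the plate's 99.7% confidence bounds, in either direction; inactive means both scores lie inside the 99.7% bounds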
Target sequence (Q01959 whole entry, looked up): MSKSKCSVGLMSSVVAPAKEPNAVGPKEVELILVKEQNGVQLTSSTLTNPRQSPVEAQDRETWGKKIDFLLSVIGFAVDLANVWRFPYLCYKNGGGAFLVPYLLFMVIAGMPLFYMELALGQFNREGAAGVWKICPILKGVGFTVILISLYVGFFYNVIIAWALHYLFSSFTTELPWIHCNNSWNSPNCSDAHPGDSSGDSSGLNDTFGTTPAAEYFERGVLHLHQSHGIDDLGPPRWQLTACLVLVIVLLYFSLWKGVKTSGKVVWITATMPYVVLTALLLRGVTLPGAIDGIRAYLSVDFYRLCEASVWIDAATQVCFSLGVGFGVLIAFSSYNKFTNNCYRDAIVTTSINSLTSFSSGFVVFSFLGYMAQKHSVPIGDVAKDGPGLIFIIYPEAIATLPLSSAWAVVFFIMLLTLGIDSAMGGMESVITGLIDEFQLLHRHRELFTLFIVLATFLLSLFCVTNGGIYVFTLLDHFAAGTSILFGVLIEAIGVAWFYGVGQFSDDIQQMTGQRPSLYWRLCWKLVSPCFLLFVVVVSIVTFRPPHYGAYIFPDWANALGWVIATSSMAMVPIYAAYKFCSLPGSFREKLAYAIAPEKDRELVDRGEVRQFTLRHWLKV
GALR2 antag – blocks the human galanin receptor 2. O43603. inhibition, % at 4 µM. GALR2-expressing cells, antagonist mode. 0.39% of 140,000 active; in the data active means inhibition above about 27%;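 further: cells stimulated with galanin 1-16 at roughly its EC80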
GALR2 agonist – agonists of human galanin receptor 2 (GALR2); O43603; GALR2-expressing cells, agonist activation read-out; activation, % (concentration not given with the values); 0.48% of 140,000 active; AID 803; in the data active means activation above about 5%, passing the limit was not always enough
S1P2 agonist – activates the human S1P2 receptor. activation, % at 4.5 µM. S1P2-expressing cell line, agonist reporter read-out. 0.46% of 97,000 active. AID 729. O95136; in the data active means activation above about 16%
Each line names hits and unclear results; the compound was inactive in the other large screens.

Cc1ccccc1Nc1nc(N)nc(COC(=O)c2cccc(S(=O)(=O)NCc3ccccc3)c2)n1	GALR2 agonist 5.0 (no result: S1P2 blocker, hDAT+cocaine, S1P2 agonist)
O=C(C1=C[C@H](c2ccccc2)C[C@H](OCc2ccc(CO)cc2)O1)N1CCN(Cc2ccccc2)CC1	hDAT+cocaine 2.79 (no result: S1P2 blocker, GALR2 antag, GALR2 agonist, S1P2 agonist)
CC1(C)c2ccccc2N2CC(=O)NC21/C=C/c1ccco1 (configuration not stated)	none
C[C@H]1CC[C@H]2C(=O)N[C@H](Cc3ccccc3)C(=O)N2[C@@H]1c1ccccc1	none (no result: S1P2 blocker, S1P2 agonist)
COc1cc(OC)cc(-c2nnc(SCC(=O)Nc3cc(C)on3)o2)c1	none (no result: hDAT+cocaine)
O=C(NCCSCc1ccccc1)c1ccc(C2SCC(=O)N2Cc2ccccc2)cc1 (configuration not stated)	none
O=C(Nc1ccccc1)c1sc2cc(C(F)(F)F)cnc2c1-c1cccs1	S1P2 blocker 46
CCOc1cccc(-c2nnc3sc(C4CCCCC4)nn23)c1	none
Cn1ccnc1SCC(=O)Nc1cccc(O)c1	none
COC(=O)[C@@H]1C(c2c(OC)cc(OC)cc2OC)=NO[C@H]1C(=O)OC	none (no result: S1P2 blocker, hDAT+cocaine, S1P2 agonist)
CC(=O)c1nn(-c2ccc(Br)cc2)cc1C(=O)c1ccco1	none
CCOC(=O)c1c(N2C(=O)Nc3cc(Cl)c(Cl)cc3N2O)sc2c1CCCCC2	hDAT+cocaine 3.8
O=C(CSc1nnc(CNc2ccccc2)o1)N1CCc2ccccc21	none
CC1CCN(Cc2c(O)ccc3c(=O)c(-c4nc5ccccc5s4)c(N)oc23)CC1	none (no result: S1P2 blocker, hDAT+cocaine, S1P2 agonist)
Cc1ccc(/C=C2\OC(=O)c3ccccc32)cc1	none
CCC(C(=O)NCc1ccco1)N(C(=O)CNS(=O)(=O)c1ccccc1)C1CCCCC1 (configuration not stated)	hDAT+cocaine 4.5
O=C(c1ccc([N+](=O)[O-])cc1)N(Cc1ccc(Cl)cc1)N1C(=O)CCCC1=O	hDAT+cocaine -6.56
Cc1nn(Cc2ccc(F)cc2)c(C)c1NC(=O)c1cnn2c1NC(c1ccccc1)CC2C(F)(F)F (configuration not stated)	none
CC(=O)C1=C(O)C(=O)N(CC#N)C1c1cccs1 (configuration not stated)	S1P2 agonist 36.5
CCOC(=O)C(NC(C)=O)C(OC(C)=O)c1cccc([N+](=O)[O-])c1 (configuration not stated)	none
Cc1cc(C)n(CC(O)Cn2c3ccccc3c3ccccc32)n1 (configuration not stated)	none
Fc1ccc(/C=N/n2c(-c3cccs3)n[nH]c2=S)cc1	none
COc1ccc(-c2coc3cc(OC)cc(O)c3c2=O)cc1	hDAT+cocaine -2.4
COC(=O)c1cn[nH]c1NC(=S)Nc1ccccc1C	S1P2 agonist 57
CCOc1ccc2nc(NC(=O)CN3CCC(n4nnc5cc(F)ccc54)CC3)sc2c1	hDAT+cocaine 4.3
Cn1c(=O)c(C(=O)CN2CCOCC2)c(N)n(Cc2ccccc2)c1=O	none
O=C(Nc1ccc(-c2csc(Nc3cccc(C(F)(F)F)c3)n2)cc1)c1cc([N+](=O)[O-])cc(C(F)(F)F)c1	none (no result: S1P2 blocker, GALR2 antag, GALR2 agonist, S1P2 agonist)
O=C(c1ccccc1)C(CCC(CN1CCOCC1)C(=O)c1ccccc1)CN1CCOCC1 (configuration not stated)	S1P2 blocker 53.4
COc1ccc(NC(=O)COC(=O)c2cc(OC)c(OC)cc2NC(=O)c2ccco2)cc1OC	S1P2 agonist 18
COc1ccc(CN(Cc2cccnc2)C(=S)NCCc2ccccc2)cc1OC	hDAT+cocaine 2
C=CCn1c(COc2ccccc2F)nnc1SCC(=O)c1c[nH]c2ccccc12	none (no result: S1P2 blocker, hDAT+cocaine, S1P2 agonist)
CC(C)CC(COCc1ccc(Cl)cc1)N1CCN(C(=O)c2ccc(Cl)cc2Cl)CCC1=O (configuration not stated)	none (no result: S1P2 blocker, S1P2 agonist)
Cc1cc(C)cc(Oc2nc(C(F)(F)F)nc3ccccc23)c1	S1P2 agonist 17.9
CC12C=CC3(CN(Cc4ccccc4)C(=O)C3C1C(=O)NC1CC1)O2 (configuration not stated)	none
O=C(Nc1ccc(Oc2cccc3ccccc23)cc1)c1ccco1	hDAT+cocaine 2.4
CCOC(=O)c1sc2nc(C3CC3)cc(-c3ccc(OC)cc3)c2c1N	none
CCn1nnnc1SCC(=O)NCc1ccco1	hDAT+cocaine -8.8
Cc1cc(SCC#N)n2nc(C)c(-c3ccc(Cl)cc3)c2n1	S1P2 agonist 38.9
CS(=O)(=O)Nc1cccc(C(=O)CC2(O)C(=O)Nc3ccc(Br)cc32)c1 (configuration not stated)	none
CC(C)(C)c1ccc(Cn2nnc3c(=O)[nH]c(C4CCCN(C(=O)Cc5cccs5)C4)nc32)cc1 (configuration not stated)	none
CCOCCCNc1nc(=S)[nH]c2cc(OC)c(OC)cc12	S1P2 agonist 448.9
N=c1c(-c2nc3ccccc3[nH]2)cc(C(=O)c2cccs2)nn1-c1ccccc1	S1P2 agonist 21.6
C[C@H](NC(=O)C1(c2ccccc2)CCN(C(=O)[C@H]2CSCN2C(=O)OC(C)(C)C)CC1)C(=O)O	none
Cn1c(-c2sc(=S)n(-c3ccccc3)c2N)nc2ccccc21	S1P2 agonist 32
CNC(=O)c1[nH]cnc1C(=O)N[C@@H](C)C(=O)OCc1ccccc1	hDAT+cocaine 2.4 (no result: S1P2 blocker, GALR2 antag, GALR2 agonist, S1P2 agonist)
CCc1cc2cc(C(=O)N3CCN(c4ccccc4)CC3)sc2s1	none
COc1ccc2c(c1)c1nnc(SC)nc1n2C	none
Cc1ccc(C(=O)Nc2cc(C)c(OCC(=O)N3CCOCC3)c(C)c2)cc1	hDAT+cocaine 2.3
Brc1ccc(-c2ccc(/C=N/Nc3nncc(-c4ccccc4)n3)o2)cc1	none
Cc1ccc(CSCC(=O)N/N=C/c2sccc2C)cc1	hDAT+cocaine 3.2
O=C1NC2(CCCC2)N=C1c1ccc(F)cc1	hDAT+cocaine -8
Cc1nc(N2CCN(Cc3nc4ccccc4[nH]3)CC2)c2oc3ccccc3c2n1	hDAT+cocaine 2.51
COc1ccc(OC)c(-n2c(SCC(=O)N3CCc4ccccc43)nc3c(c2=O)SCC3)c1	hDAT+cocaine 3.2 (no result: S1P2 blocker, S1P2 agonist)
CCCOc1ccc(C2C(C(=O)OC)=CN(CCOC)C=C2C(=O)OC)cc1	GALR2 agonist 6.9, S1P2 agonist 17
O=C(CSc1nnc(Cc2ccccc2)o1)Nc1ccc2c(c1)OCO2	none
Cc1cc(-c2nnc3sc(C4CCCCC4)nn23)n[nH]1	none
COc1cccc(-c2nnc3sc(C4CCCCC4)nn23)c1	hDAT+cocaine -8.26
COc1cc2c(cc1OC)C(COc1ccc3c(C)cc(=O)oc3c1)N(C(=O)c1ccco1)CC2 (configuration not stated)	S1P2 agonist 21.2
Cc1cc(C)nc(SCc2nnc(SCC(=O)N3CCCc4ccccc43)n2C)n1	none
Cc1ccc(C(C(=O)NC2CCCC2)N2CCc3ccccc32)cc1 (configuration not stated)	none
Cc1ccc(-c2noc(CCC(=O)NCc3ccc4c(c3)OCO4)n2)cc1	hDAT+cocaine 1.17
CCC(=O)Nc1cccc(NC(=S)NC(=O)c2ccccc2Cl)c1	hDAT+cocaine 2.7
